From PubChem BioAssay
HT1080 IDH1KD tx = HT-1080 IDH1 knockdown cell toxicity (counter line). HT-1080 IDH1 knockdown viability, ATP luminescence, 48 h. Potency, µM (titrated, usually from 46.1 µM), without a hit: at the top dose activity, negative = toxicity, actives largely listed as cytotoxic. 360,000 tested, 2% active;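 also: potency is read from the fitted curve at half-maximal effect; 0% = DMSO wells and -100% = cell-free medium wells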
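Luminescent ATP read-out (CellTiter-Glo, 10 min at room temperature) after 48 h compound exposure at 37 °C gave viability of IDH1-knockdown HT-1080 cells. Activity was normalised to DMSO and cell-free wells, then fitted as concentration-response curves.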
TDP1 cell CPT = growth inhibition of DT40 Tdp1-/-;hTDP1 cells with camptothecin (screen for TDP1 inhibitors); chicken DT40 Tdp1-/-;hTDP1 cells + 20 nM CPT, ATP luminescence, 48 h; Potency, µM (titrated, usually from 46.2 µM), inactives show top-dose activity change, negative = growth inhibition, actives largely listed as inhibitors; 420,000 tested, 12% active; AID 686979; also: potency is read from the fitted curve at half-maximal effect; nearly all actives have a fitted effect of over 55% in size
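Cell growth measured by CellTiter-Glo luminescence after a minimum 48 h, 37 C compound exposure with 20 nM CPT in Tdp1-knockout DT40 cells stably expressing hTDP1, seeded 400/well; qHTS titration format.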
ALOX12 inh = blocks human arachidonate 12S-lipoxygenase. P18054. purified 12hLO, xylenol orange hydroperoxide absorbance. 580,000 tested, 1.1% active. Potency, µM (series often up to 108 µM), without a hit: at the highest dose activity change, negative = inhibition, hits mostly inhibitors. AID 1671190; also: potency is read from the fitted curve at half-maximal effect
Target sequence (P18054 whole entry, looked up): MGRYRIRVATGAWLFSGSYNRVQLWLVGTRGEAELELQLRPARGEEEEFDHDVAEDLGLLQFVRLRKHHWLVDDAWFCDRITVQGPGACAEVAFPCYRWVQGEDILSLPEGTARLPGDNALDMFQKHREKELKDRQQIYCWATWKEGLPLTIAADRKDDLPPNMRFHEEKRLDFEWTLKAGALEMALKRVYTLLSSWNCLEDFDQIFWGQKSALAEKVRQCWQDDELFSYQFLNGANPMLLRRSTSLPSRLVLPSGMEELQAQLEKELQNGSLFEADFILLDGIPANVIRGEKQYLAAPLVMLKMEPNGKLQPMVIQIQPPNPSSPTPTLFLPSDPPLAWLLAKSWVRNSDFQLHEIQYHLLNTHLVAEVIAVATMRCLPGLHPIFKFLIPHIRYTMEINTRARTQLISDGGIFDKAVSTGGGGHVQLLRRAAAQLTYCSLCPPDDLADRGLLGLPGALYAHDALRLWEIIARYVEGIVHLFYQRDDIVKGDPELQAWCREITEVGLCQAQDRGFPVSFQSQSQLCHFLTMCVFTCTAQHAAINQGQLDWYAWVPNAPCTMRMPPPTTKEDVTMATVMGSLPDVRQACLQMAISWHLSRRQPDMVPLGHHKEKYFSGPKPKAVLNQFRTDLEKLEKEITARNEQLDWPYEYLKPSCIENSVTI
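Hydroperoxide product was detected by ferrous iron/xylenol orange as the 573 to 405 nm absorbance ratio. Arachidonic acid at 40 uM (final) was turned over for 30 min at room temperature by 150 nM human 12hLO, pH 7.0 Hepes buffer, after 15 min compound preincubation.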
IL1B secr inh = inflammasome signaling inhibition, IL-1 beta readout. THP-1 LPS/ATP IL-1B secretion, AlphaLISA, 16 h; stronger effect = lower value. activity change, % at 57.5 µM. 360,000 tested, 4.7% active. AID 743279; in the data active = activity change below about -50%; inconclusive = mostly about -30% to -49%
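Secreted IL-1B measured by AlphaLISA bead assay after 16 h compound exposure of THP-1 cells; compounds (final up to 57.5 uM) added 1 h before LPS (250 ng/mL) and ATP (1.25 mM) stimulation; lower signal means less secretion.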
DT40 TDP1 no CPT = qHTS for Inhibitors of human tyrosyl-DNA phosphodiesterase 1 (TDP1): qHTS in cells in absence of CPT | Potency, µM (titrated, usually from 46.2 µM), for inactives: at the highest dose activity change, negative = growth inhibition, usual class: inhibitors | 420,000 tested, 15% active | DT40 Tdp1-/- hTDP1 cells, no CPT, ATP luminescence, 48 h; also: potency is read from the fitted curve at half-maximal effect; nearly all actives have a fitted effect of over 55% in size
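No-CPT arm: Tdp1-/-;hTDP1 DT40 cells (400/well) plus compounds, incubated ≥48 hr at 37 °C. Readout CellTiter-Glo luminescence.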
HT1080NT lethal = kills 2HG-producing HT-1080-NT fibrosarcoma cells; HT-1080-NT fibrosarcoma viability, CellTiter-Glo ATP luminescence, 48 h; Potency, µM (highest dose often 46.1 µM), without a hit: at the top dose activity, negative = less viability, usual class: cytotoxic; 360,000 tested, 1.6% active;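 also: NT is the 2HG producing partner of a matched IDH1 knockdown line; potency is read from the fitted curve at half-maximal effect; 0% = DMSO-treated cells and -100% = media-only wells without cells; nearly all actives have a fitted effect of over 55% in size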
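750 cells/well, RPMI + 5% FBS; 2 h settle, compound pin-transfer, 48 h at 37 degrees C. CellTiter-Glo 10 min RT, luminescence. Normalized to DMSO and media-only wells.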
The depositor's hits bear a star; u = inconclusive; x = not tested or not shown; [ ] = dose if it differs, or a comment. The sample as a whole holds a higher share of hits than the screen did. Unless noted, calls follow the shape of the dose curve; as a rule, active = well fitted curve in the direction sought with a large enough effect; inconclusive = small, poorly fitted or top-dose-only effect, or another doubt; inactive = no such curve, though single readings can be large; an effect the other way counts as inactive or inconclusive. Unless noted, % is scaled to controls: 0 for no effect and ±100 for the full control effect.

SMILES	HT1080 IDH1KD tx	TDP1 cell CPT	ALOX12 inh	IL1B secr inh	DT40 TDP1 no CPT	HT1080NT lethal
COc1ccc(CC(=O)NNC(=O)COc2ccc(Cl)cc2C)cc1S(=O)(=O)N1CCOCC1	-1%	u	5%	0	u	-2%
COc1cc(C(=O)NCCc2sc(-c3ccc(C)cc3)nc2C)cc(OC)c1OC	x	x	-2%	x	x	x
COc1ccc(-c2nc(N3CCCCCC3)sc2C(=O)c2ccccc2)cc1	-21%	u	1%	-6	23µM*	-23%
CN(C)c1ccc(CNC(=O)c2ccc3c(c2)N(C)C(=O)C2CCCCN32)cc1 (configuration not stated)	x	18µM*	-10%	x	u	x
NC(=O)COC(=O)c1cccc2c1-c1ccccc1C2=O	2%	13%	-7%	-11	u	11%
Cc1ccc(NC(=O)CCn2c(=O)c3cccn3c3ccccc32)cc1Cl	x	18µM*	-14%	x	23µM*	x
O=C(Nc1cccc(N2C(=O)C=CC2=O)c1)c1cccs1	x	x	35µM*	x	x	x
CN1CCN(CCOc2ccc(-c3ccccc3)cc2)CC1	-9%	u	u	-59*	u	-14%
C/C(=C\C(=S)Nc1ccccc1)Nc1ccccc1	-7%	15µM*	u	6	16µM*	0%
COc1ccc(OCCN2CCN(C(=O)CNC(=O)c3ccc(N4CCCC4=O)cc3)CC2)cc1	x	x	-1%	x	x	x
COc1cccc(OCc2cc(C(=O)N3CCN(C)C(c4ccccc4)C3)no2)c1 (configuration not stated)	-2%	26µM*	x	20	u	-3%
CCCCSc1nnc(CNC(=O)C23CC4CC(CC(C4)C2)C3)n1Cc1ccccc1	-3%	16µM*	1%	u	15µM*	-8%
COc1ccccc1NC(=O)C1CCCN(c2ccc3nncn3n2)C1 (configuration not stated)	x	x	-17%	x	x	x
CC1(C)Cc2ccccc2-c2nc(NCCCO)n(-c3ccccc3)c(=O)c21	1%	23µM*	-25%	-8	15µM*	5%
O=S(=O)(Cc1ccccc1)N[C@H]1CO[C@H]2[C@@H]1OC[C@@H]2n1cc(-c2ccccn2)nn1	x	x	7%[176 µM]	x	x	x
Nn1c(Nc2ccccc2)nc2sc3c(c2c1=O)CCC3	u	1µM*	u	-2	2.9µM*	u
O=C(O)/C=C/c1ccc([N+](=O)[O-])cc1	x	x	58%	x	x	x
COC(=O)c1cc(S(=O)(=O)Nc2cccc(-c3ccno3)c2)c[nH]1	-5%	12µM*	1%	26	7.3µM*	2%
Cc1ccc(CC2(OCCN(C)C)CCC(C(C)(C)C)CC2)cc1 (configuration not stated)	-2%	18µM*	u	-99*	15µM*	-6%
COc1ccc(-c2csc(N(Cc3ccccc3)C(=O)COc3ccc(Cl)cc3)n2)cc1	-6%	21µM*	1%	11	18µM*	-2%
O=S(=O)(NCC(c1cccs1)S(=O)(=O)c1ccccc1)c1ccc(F)cc1 (configuration not stated)	x	1.6µM*	-18%	x	2.3µM*	x
COc1cc(/C=N/N2CCCCC2)cc(OC)c1O	0%	18µM*	u	44	18µM*	-22%
COC[C@@H]1CN(c2ncccn2)C[C@H]1C(=O)NCC(F)(F)F	x	x	30%	x	x	x
Cc1cccc(CN2CCc3c(OCC(=O)N4CCCc5ccccc54)cccc3C2=O)c1	u	4.6µM*	0%	u	5.8µM*	u
CCCCN1C(=O)C(CC(=O)NCC)SC1=Nc1ccccc1 (configuration not stated)	5%	-20%	-20%	-15	-15%	-2%
SMILES	HT1080 IDH1KD tx	TDP1 cell CPT	ALOX12 inh	IL1B secr inh	DT40 TDP1 no CPT	HT1080NT lethal
Cc1c(C(=O)Nc2nc3c(s2)CCCCC3)[nH]c2c1C(=O)CCC2	x	x	15%	x	x	x
C=C(C)CN(CC)C(=O)c1ccc(NC(=O)c2cccs2)cc1	x	x	-1%	x	x	x
CC1CCCCC1NC(=O)C1CC(=O)N(Cc2ccccc2)C1 (configuration not stated)	10%	13µM*	x	34	12µM*	8%
N#CCCN(Cc1ccccc1)C(CCc1ccccc1)C(=O)NC1CCCCC1 (configuration not stated)	u	u	0%	-8	u	u
CCc1ccccc1N(C)C(=O)c1sc2nc3n(c(=O)c2c1C)CCCCC3	x	u	2%	x	u	x
CCc1nnc(N2C(=N)SCC2=O)s1	12%	8%	u	10	u	21%
COc1ccc(-c2noc([C@@H]3CCCN3C(=O)Cc3ccccc3C)n2)cc1OC	x	x	35%	x	x	x
CC1CCC2(CC1)NC(=O)N(CC(=O)Nc1cccc(S(=O)(=O)N3CCOCC3)c1)C2=O (configuration not stated)	-2%	-12%	-6%	22	2%	-5%
Cc1ccc(C)c(N2CCN(C(=O)CCc3nc(-c4ccccc4C(F)(F)F)no3)CC2)c1	-2%	u	0%	u	u	-9%
Cc1ccc(C(=O)NCCCS(=O)(=O)Cc2ccccc2)cc1	x	x	-1%	x	x	x
O=c1ccc(-c2ccccc2)nn1Cc1c(F)cccc1Cl	x	18µM*	-20%	x	u	x
Cc1nc(CCNC(=O)CC(C)(C)C)no1	x	x	14%	x	x	x
O=C(/C=C/c1ccco1)NC(=S)Nc1ccccc1N1CCCC1	-28%	u	u	35	21µM*	-20%
C[C@H]1CN([C@@H](C)CO)C(=O)c2cccc(NC(=O)Nc3ccc(C(F)(F)F)cc3)c2O[C@@H]1CN(C)S(=O)(=O)c1ccccc1	u	u	3%	-4	21µM*	u
CCc1ccc(CN2CCC(n3nccc3NC(=O)c3ccccc3OC)CC2)o1	9%	u	-6%	-24	u	3%
Cc1ccc(S(=O)(=O)N2CCOCC2)cc1C(=O)NC(=S)N1CC(C)OC(C)C1 (configuration not stated)	5%	4%	15%	13	3%	0%
COc1ccc(-c2nc(Cn3c(SCc4ccccc4F)nc4cccnc43)c(C)o2)cc1	x	u	-5%	x	u	x
